Measurements reported in PubChem BioAssay (Tox21).
Results filed as inconclusive are left out. A number with no mark means an inactive call. Active and inactive are the calls of the source. The call rests on the fitted dose curve; in most records, active means well fitted cell-killing curve with a large enough effect in the repeat runs; inconclusive means weak or mixed curves; inactive means no such curve, though single readings can be large or run the other way.

Test: qHTS assay to identify small molecule antagonists of the androgen receptor (AR) signaling pathway - cell viability counter screen (AID 743033; further: nearly all actives have a fitted effect of over 45% in size)
Details: AR-bla HEK293 viability, CellTiter-Glo luminescence, 16 h; series mostly up to 58.5 µM; activity change, negative = cytotoxicity: at the top concentration
Excerpt: National Center for Advancing Translational Sciences [NCATS]
NIH Chemical Genomics Center [NCGC]
U.S. Environmental Protection Agency [EPA]
National Institutes of Environmental Health Sciences [NIEHS]
National Toxicology Program [NTP]
U.S. Food and Drug Administration [FDA]
Androgen receptor (AR), a nuclear hormone receptor, plays a critical role in AR-dependent prostate cancer and other androgen related diseases. Endocrine disrupting chemicals (EDCs) and their interactions with steroid hormone receptors like AR may cause disruption of normal endocrine function as well as interfere with metabolic homeostasis, reproduction, developmental and behavioral functions. To identify the compounds that inhibit AR signaling, GeneBLAzer AR-UAS-bla-GripTite cell line (Invitrogen, Carlsbad, CA, USA) containing a beta-lactamase reporter gene under control of an Upstream Activator Sequence (UAS) stably integrated into HEK293 cells was used to screen the Tox21 10K compound library. The cytotoxicity of the Tox21 compound library against the AR-bla cell line was tested in parallel by measuring the cell viability using CellTiter-Glo assay in the same wells.
Tox21 Assay Protocol Summary:
AR-bla cells were dispensed at 2,000 cells/5 uL of assay medium per well into black wall/clear-bottom 1536-well plates using a Multidrop Combi (ThermoFisher Scientific, Waltham, MA) dispenser. After the assay plates were incubated at a 37C and 5% CO2 for 4 hr, 23 nL of compounds dissolved in DMSO, positive controls or DMSO only was transferred to the assay plate by a Pintool station (Kalypsys, San Diego, CA), followed by addition of 1 uL of agonist (R1881) in culture medium using a Bioraptr Flying Reagent Dispenser (FRD) workstation (Beckman Coulter, Indianapolis, IN, USA). The plates were incubated at a 37C and 5% CO2 for 16 h. After 1 uL of LiveBLAzerTM B/G FRET substrate was added using a Bioraptr FRD, the plates were incubated at room temperature for 2 h and fluorescence intensity was measured by an Envision plate reader (PerkinElmer, Shelton, CT). For cell viability readout that measures cytotoxicity, 4 ul/well of CellTiter-Glo reagent was added into the assay plates using a Bioraptr FRD. After 30 min incubation at room temperature, the luminescence intensity in the plates was measured using a ViewLux (PerkinElmer) plate reader.
On the % scale 0 is the no-effect control and ±100 the full control effect.

Compound | activity change, negative = cytotoxicity | Potency
CCOC(C)(C)C | 0.0067% [at 78.9 µM] | 
c1ccc([C@H]2CN3CCSC3=N2)cc1 | -31.4% | 
OC(CCN1CCCCC1)(c1ccccc1)C1CC2C=CC1C2 (stereo not given) |  | inactive
CCOC(=O)CCC(C)=O | -1.8% | 
CCO[Si](CCC1CCC2OC2C1)(OCC)OCC (stereo not given) | 0.0249% | 
NCCCNCCSP(=O)(O)O | 5.65% | 
C[C@@H]1CCN(C(=O)[C@H](CCCN=C(N)N)NS(=O)(=O)c2cccc3c2NC[C@H](C)C3)[C@@H](C(=O)O)C1 | 2.42% | 
CCCCOCCOCCOCc1cc2c(cc1CCC)OCO2 | 2.1% | 
CCCc1cc(C(N)=S)ccn1 | -24.3% | 
O=S(O)CO |  | inactive
NC(=O)c1cn(Cc2c(F)cccc2F)nn1 | 7.97% | 
CCOC(=O)c1c(C)n(C)c2ccc(O)cc12 | -0.328% | 
NC(=O)c1ccc([N+](=O)[O-])cc1 | 2.3% | 
CCCCCCCCS(=O)(=O)Cl | -9.86% [at 78.9 µM] | 
CCCCC/C=C\CCC=O | 5.35% | 
C=C(C)CS(=O)(=O)O | 1.72% | 
CCO/C([O-])=N/c1c[n+](N2CCOCC2)no1 | -21.6% [at 27 µM] | 
C=C1CC[C@H]2C[C@@H]1C2(C)C | -6.17% | 
Cc1ccc(Cl)cc1Cl | 3.86% | 
N=C(N)c1ccc(OCCCOc2ccc(C(=N)N)cc2)cc1 | -16.3% | 

Compound | activity change, negative = cytotoxicity | Potency
CN1CCCC1 | 3.27% | 
COc1nc(N)nc2c1ncn2[C@@H]1O[C@H](CO)[C@@H](O)[C@@H]1O | -1.35% | 
CC[N+](C)(C)c1cccc(O)c1 | -17.7% [at 27 µM] | 
CCC=O | 1.48% [at 78.9 µM] | 
O=C(O)CCCc1ccccc1 | -0.558% | 
Cn1cc(S(C)=O)c(=O)c2ccc(F)cc21 (stereo not given) | -3.42% | 
O=C1CC2CC1C1CCCC21 (stereo not given) | 18.6% | 
CC1=CC(C)C(C=O)CC1 (stereo not given) | 5.75% | 
COC(=O)CCSCCC(=O)OC | 0.376% | 
CC(C)(C)c1ccc(O)c(O)c1 | -25.1% [at 78.9 µM] | 
Nc1c[n+](N2CCOCC2)no1 | 4.82% | 
Nc1ccccc1S(=O)(=O)O | -6.84% | 
O=C(O)COc1nn(Cc2ccccc2)c2ccccc12 | 0.444% | 
CCCCCCCCCCCCN(CCCCCCCCCCCC)CCCCCCCCCCCC | 1.59% | 
CCN(CC)CCOCCOC(=O)C1(c2ccccc2)CCCC1 | 6.44% | 
O=C(O)CCCl | -5.68% [at 78.9 µM] | 
O=C1NC(=O)[C@@]2(CCOc3ccc(F)cc32)N1 | -8.97% | 
CC/C=C\CC/C=C/C(OCC)OCC | -5.28% | 
Cn1c(N)c(N=O)c(=O)n(C)c1=O | 1.85% [at 78.9 µM] | 
CCSC(=O)N(CC(C)C)CC(C)C | 0.393% | 
